Values quoted from earlier work, collected in PubChem BioAssay AID977611 (Shanghai Institute of Organic Chemistry, 2013).
About 3,900 (100%) of roughly 3,900 compounds were called active. No cut-off is given here; in the data, nearly all actives have Kd up to about 4200 µM. So high a share suggests a set chosen from earlier hits. The list shows a part of the results.

Assay: PubChem AID 977611
Conditions: PDB protein-ligand complexes, literature Kd

For H-EKVHVQ-OH, the Kd (protein: Coatomer subunit beta', PDB entry 4j79) is listed as 800 µM (active).

In the case of H-KPHSD-OH, the Kd (protein: Coatomer subunit beta', PDB entry 4j81) is given as 31.9 µM (active).

For H-KSHQE-OH, the Kd (protein: Coatomer subunit beta', PDB entry 4j82) is listed as 44.2 µM (active).

For H-KKQKVHALFYK-OH, the Kd (protein: RV144-elicited antibody CH58, PDB entry 4hpy) is listed as 0.00012 µM (active).

In the case of Cc1onc(-c2ccccc2Cl)c1C(=O)Nc1ccc(C(C)C)cc1, the Kd (protein: Isoprenyl transferase UPPs, PDB entry 4q9m) is given as 0.066 µM (active) and the Kd (protein: Isoprenyl transferase UPPs, PDB entry 4q9o) is given as 1.7 µM (active).

In the case of H-QLINTNGSWHIN-OH, the Kd (protein: MRCT10.v362 Fab light chain & MRCT10.v362 Fab heavy chain, PDB entry 4hs6) is listed as 0.03 µM (active) and the Kd (protein: antibody hu5B3.v2 Fab heavy chain & antibody hu5B3.v2 Fab light chain, PDB entry 4hs8) is listed as 0.012 µM (active).

For H-QLINTNGSWHV-OH, the Kd (protein: Fab fragment derived from neutralizing antibody 3/11, PDB entry 4why) is listed as 0.0079 µM (active).

For H-QLINTNGSWHVN-OH, the Kd (protein: Fab fragment derived from neutralizing antibody 3/11, PDB entry 4wht) is given as 0.0079 µM (active).

For H-GKISKHWTGI-OH, the Kd (protein: Importin ?-2 Subunit, PDB entry 1y2a) is listed as 0.0458 µM (active).

In the case of CC[C@H](C)[C@H](N)C(=O)N[C@@H](CS)C(=O)N[C@H](C(=O)N[C@@H](Cc1c[nH]c2ccccc12)C(=O)N[C@@H](CCC(N)=O)C(=O)N[C@@H](CC(=O)O)C(=O)N[C@@H](Cc1c[nH]c2ccccc12)C(=O)NCC(=O)N[C@@H](C)C(=O)N[C@@H](Cc1cnc[nH]1)C(=O)N[C@@H](CCCNC(N)N)C(=O)N[C@@H](CS)C(=O)N[C@H](C(=O)O)[C@@H](C)O)C(C)C, the Kd (protein: Component C3c, PDB entry 2qki) is given as 0.39 µM (active).

For O=C(O)c1ccc2nc(-c3cc(Cl)cc(Cl)c3)oc2c1, the Kd (protein: Transthyretin (V122I mutation), PDB entry 4his) is listed as 0.0081 µM (active).

For CC(=O)[C@]1(O)CC2=C(C(=O)C3=C(C(=O)c4ccccc4C3=O)C2O)[C@@H](O[C@H]2C[C@H](N)[C@H](O)[C@H](C)O2)C1 (stereo partly drawn), the Kd (protein: Chitinase A, PDB entry 3arq) is listed as 0.4 µM (active).

In the case of CCC/C=C/CCO[C@H]1O[C@H](CO)[C@@H](O)[C@H](O)[C@@H]1O, the Kd (protein: Protein FimH, PDB entry 4lov) is listed as 0.0171 µM (active).

In the case of CN(C)CCCC[C@H](N)C(=O)O, the Kd (protein: Tumor suppressor p53-binding protein 1 tandem tudor domain, PDB entry 3lgl) is listed as 0.9 µM (active).

In the case of CC(=O)NCCCC[C@H](N)C(=O)O, the Kd (protein: Chromatin structure-remodeling complex protein Rsc4(36340), PDB entry 2r0y) is given as 1000 µM (active).

For N[C@@H](CCS)C(=O)O, the Kd (protein: Betaine-Homocysteine S-Methyltransferase from Homo sapiens, PDB entry 4m3p) is given as 4 µM (active).
